A selection: hits, their analogues and other compounds. The true share with any hit is near 2.7%.
TrxR1 substrate = rat thioredoxin reductase 1 substrate activity | Potency, µM (top dose mostly 114 µM) | purified TrxR1 substrate turnover, NADPH consumption readout | 0.01% of 390,000 active; further: nearly all actives have a fitted effect of over 50% in size
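Rat TrxR1, dispensed at 90 nM, was prereduced with 400 uM NADPH (final) for 5 min at ~22 deg C, then incubated with compound 15 min before 400 uM selenite. A first-read NADPH fluorescence drop versus no-compound background flagged substrates.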
GLP1R ag = GLP-1 receptor (human) agonism | HEK293 GLP-1R CRE-luciferase, luminescence, 4-6 h; cells express a hypersensitive GLP-1R form | Potency, µM (series often up to 45.6 µM), actives largely listed as activators | 0.007% of 380,000 active | AID 624172
Target sequence (P43220 whole entry, looked up): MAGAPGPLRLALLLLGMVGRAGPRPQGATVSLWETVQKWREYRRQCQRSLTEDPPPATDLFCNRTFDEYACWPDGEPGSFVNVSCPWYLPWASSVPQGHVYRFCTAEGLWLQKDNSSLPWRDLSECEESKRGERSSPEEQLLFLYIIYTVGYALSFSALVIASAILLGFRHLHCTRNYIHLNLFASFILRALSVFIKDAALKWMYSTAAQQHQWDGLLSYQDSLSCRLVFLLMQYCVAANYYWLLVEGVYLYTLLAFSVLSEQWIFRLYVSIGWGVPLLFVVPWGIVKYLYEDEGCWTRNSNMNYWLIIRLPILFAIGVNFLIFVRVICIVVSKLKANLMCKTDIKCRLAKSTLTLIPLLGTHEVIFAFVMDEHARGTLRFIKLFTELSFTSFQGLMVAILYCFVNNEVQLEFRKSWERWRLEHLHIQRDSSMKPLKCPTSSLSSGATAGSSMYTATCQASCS
rTrxR1 inhibitor = blocks rat thioredoxin reductase 1; 1% of 390,000 active; recombinant rTrxR1, NADPH fluorescence consumption, selenite substrate; O89049; Potency, µM (doses to about 114 µM), usual class: inhibitors; AID 588453; further: nearly all actives have a fitted effect of over 65% in size
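Rat TrxR1 (90 nM in the dispensed reagent) was pre-reduced with 400 uM NADPH for 5 min at room temperature, then incubated with compound for 15 min. After 400 uM selenite was added, NADPH fluorescence (Ex 340/Em 450 nm) was followed for 8 min.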
IDH1 R132H inh = human IDH1 R132H inhibition. IDH1-R132H enzyme, NADPH consumption, diaphorase/resazurin fluorescence. AID 602179. 0.093% of 390,000 active. Potency, µM (titrated, usually from 76.6 µM), hits mostly inhibitors; further: nearly all actives have a fitted effect of over 65% in size
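IDH1-R132H (0.5 ug/mL dispensed) in pH 7.5 Tris buffer was preincubated 30 min with compound, then given a substrate mix of 0.016 mM NADPH and 2 mM alpha-KG for 80 min at room temperature; remaining NADPH was read by diaphorase/resazurin fluorescence.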
GLP1R inv ag = inverse agonists of human GLP-1 receptor; P43220; 1.6% of 410,000 active; Potency, µM (series often up to 38.3 µM), usual class: inhibitors; HEK293 GLP-1R CRE-luciferase, luminescence, 24 h; GLP-1R form is constitutively active; further: nearly all actives have a fitted effect of over 55% in size
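HEK293 cells stably co-expressing constitutively active GLP-1R and a cAMP-responsive luciferase reporter were seeded in DMEM with 10% Nu serum, given compounds after 12 h, and incubated 24 h at 37 deg C. Luminescence was then read.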
HEK293 tox = cytotoxicity in counter-screen for GLP-1R inverse agonists. HEK293 cAMP-luciferase reporter cells, luminescence, 24 h. Potency, µM (titrated, usually from 38.3 µM), most hits filed as inhibitors. 0.13% of 410,000 active. AID 624418;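 further: loss of luciferase light is scored as toxicity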
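To flag toxic compounds, the library was rerun on cells for 24 hr at 37 deg C and 5% CO2. Viability-linked luminescence was captured 12 min after adding luciferase detection reagent.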
A number is an active result; 0 = inactive; ? = inconclusive; - = no result shown; [ ] = remark or other dose. The call rests on the fitted dose curve; in most records, active means well fitted curve in the direction sought with a large enough effect; inconclusive means small, poorly fitted or top-dose-only effect, or another doubt; inactive means no such curve, though single readings can be large; an effect the other way counts as inactive or inconclusive.

SMILES | TrxR1 substrate | GLP1R ag | rTrxR1 inhibitor | IDH1 R132H inh | GLP1R inv ag | HEK293 tox
COc1ccc(C)cc1Nc1nc2c(S(=O)(=O)c3cccc(Cl)c3)nnn2c2ccsc12 | 0 | - | 0 | 0 | 0 | 0
C[C@H]1CN([C@@H](C)CO)C(=O)Cc2cc(NC(=O)C3CC3)ccc2O[C@H]1CN(C)Cc1ccc(Oc2ccccc2)cc1 | 0 | 0 | 0 | 0 | 10µM | 0
Cc1ccc(-c2noc(-c3cccnc3NCc3ccco3)n2)cc1 | 0 | - | 0 | 0 | 0 | 0
O=C1/C(=C/c2ccccc2)SC(=S)N1CCCC(=O)N1CCCCC1CCO (stereo unspecified) | 0 | 0 | 0 | 0 | 5µM | 0
CCc1nn(CCCC(=O)N2CCN(c3cccc(C)c3C)CC2)c(=O)c2cc3occc3n12 | 0 | 0 | 0 | 0 | 11µM | 0
CCOc1ccc(C(c2c(O)cc(C)n(CCOC)c2=O)N2CCN(c3ccccc3)CC2)cc1 (stereo unspecified) | 0 | - | 11.2µM | 0 | 0 | 0
COc1ccc(C)c2sc(N(Cc3cccnc3)C(=O)c3cccs3)nc12 | 0 | - | 0 | 0 | 0 | 0
Oc1ccc(Br)cc1/C=N/NC(=S)NCCc1ccccc1 | 0 | 0 | 0 | 0 | ? | 0
Cc1ccc(S(=O)(=O)N(Cc2ccccc2)c2ccccc2C(=O)N2CCCCC2)cc1 | 0 | 0 | 0 | 0 | 8.9µM | ?
Cc1onc(-c2ccccc2)c1C(=O)NC(C)c1ccccc1 (stereo unspecified) | 0 | 0 | 0 | 0 | 0 | 0
Cc1c(F)c(N2CCNC(C)C2)cc2c1c(=O)c(C(=O)O)cn2C1CC1 (stereo unspecified) | - | 0 | - | - | - | -
Cc1ccc(-n2ncc3c(NC4CCCCC4)ncnc32)cc1 | 0 | - | 0 | 0 | 10µM | 0
CC1Cc2ccccc2C[N+]1(C)CC(=O)c1cccc([N+](=O)[O-])c1 (stereo unspecified) | 0 | - | 0 | - | - | -
CS(=O)(=O)N1CCN(c2ccc([N+](=O)[O-])cc2F)CC1 | 0 | 0 | 0 | 0 | 0 | 0
C=CCn1c(Sc2ncc([N+](=O)[O-])s2)n[nH]c1=O | 0 | 0 | 0.32µM | 0 | ? | 8.9µM
COc1ccc(OCC(O)Cn2cnc(-c3ccc(Br)cc3)c2)cc1 (stereo unspecified) | 0 | 0 | 0 | 0 | ? | 0
CCCCN(CC)CCCNC(=O)c1cc2c(=O)n(CC)c3ccccc3c2s1 | 0 | 0 | 0 | 0 | 2.82µM | 0
C=C[C@@]1(C)CC(=O)[C@]2(O)[C@@]3(C)[C@@H](O)CCC(C)(C)[C@@H]3[C@H](OC(C)=O)[C@H](O)[C@@]2(C)O1 | 0 | 7.9µM | 0 | 0 | 0 | 0
COc1ccc(N=C(c2ccccc2)c2c(C)[nH]n(-c3ccccc3)c2=O)c(OC)c1 | 0 | 0 | 0 | 0 | 7.9µM | 0
O=C(CN1C(=O)C2(SCC(=O)N2c2cccc(Cl)c2)c2ccccc21)NC1CCCCC1 (stereo unspecified) | 0 | 0 | 0 | 0 | 0 | 0
CCOc1ccc(C(=O)Nc2ccc3nc(Nc4cccc(C(F)(F)F)c4)cc(C)c3c2)cc1OCC | 0 | 0 | 0 | 0 | 0 | 0
Cc1cc(C)cc(C(=O)N2CC(=O)Nc3ccccc32)c1 | 0 | 0 | 0 | 0 | ? | ?
COc1cc(NC(=O)CN2C(=O)C(c3ccc(Cl)cc3)=NC23CCCCC3)cc(OC)c1 | 0 | - | 0 | - | ? | 0
CN(Cc1ccccc1F)c1cc2c(c3c1ccn3C)C1CCC2C1 (stereo unspecified) | - | 0 | - | - | 0 | 0
O=S(=O)(Nc1ccc(F)cc1F)c1ccc(-n2cccn2)cc1 | 0 | 0 | 0 | 0 | 0 | 0
SMILES | TrxR1 substrate | GLP1R ag | rTrxR1 inhibitor | IDH1 R132H inh | GLP1R inv ag | HEK293 tox
O=C(NNC1=C(C(=O)C(F)(F)F)CCC1)c1cccc(O)c1 | 0 | 0 | 0 | 0 | ? | 0
CCN(CC)c1ncnc2c1cnn2-c1cc(Cl)ccc1C | 0 | - | 0 | 0 | 0 | 0
Cc1cc(C)c(NC(=O)CSc2nc(=O)n(Cc3ccncc3)c3c2CCC3)c(C)c1 | 0 | - | 0 | 0 | 0 | 0
Cc1ccc(C(=O)NC(NC(=S)Nc2ccc(S(N)(=O)=O)cc2)C(Cl)(Cl)Cl)cc1 (stereo unspecified) | 0 | 0 | 0 | 0 | 5.62µM | 0
COC(=O)c1[nH]c2cc(C)ccc2c1NC(=O)CN1CCOCC1 | 0 | 0 | 0 | 0 | 0 | 0
Cc1ccc(CN2CCC(CNc3ncnc4onc(-c5ccc(F)cc5)c34)CC2)cc1 | 0 | - | 0 | 0 | 0 | 0
CCCCN(CC)CCNC(=O)c1cn(-c2ccc(Cl)cc2)c(=O)c2ccccc12 | 0 | 0 | 0 | 0 | 10µM | 0
COc1ccc(C(=O)N/C(N)=N/c2nc3ccccc3o2)cc1 | 0 | 0 | 0 | 0 | 0 | 0
COc1ccc(N2CCN(C(c3ccccc3)c3nnnn3C(C)C)CC2)cc1 (stereo unspecified) | 0 | - | 0 | - | - | -
Cc1nn(-c2ccccc2)c2nc(-c3ccco3)cc(C(=O)O)c12 | 0 | 0 | ? | 0 | 0 | 0
Cc1ccc(C2=NOC(=O)/C2=C\c2ccccc2)cc1 | 0 | 0 | 3.98µM | 0 | 0 | 0
Cc1cccc(Cn2nc(C(C)(C)C)cc2C(=O)Nc2ccc(F)cc2)c1 | 0 | 0 | 0 | 0 | 5.01µM | ?
CCOC(=O)C1=C(COC(=O)c2ccc([N+](=O)[O-])o2)NC(=O)NC1C (stereo unspecified) | 0 | 0 | 28µM | 0 | 0 | 0
CC(C)C1C(c2ccccc2)NC(c2ccccc2)CC1(O)c1ccc(F)cc1 (stereo unspecified) | 0 | 0 | 0 | 0 | 10µM | ?
O=C(O)C1Nc2c(O)cc(Cl)c([N+](=O)[O-])c2C2C=CCC12 (stereo unspecified) | 0 | 0 | 14µM | 0 | 0 | 0
COc1ccc(OC)c2c(/C=C/c3c(C)[nH]c4ccccc34)ccnc12 | 0 | - | 0 | - | - | -
CC1(C)COC(c2cc([N+](=O)[O-])ccc2Cl)=N1 | 0 | 0 | 0 | 0 | 0 | 0
C=CCN1C(=O)C(Cc2ccccc2)S/C1=N/N=C/c1cccs1 (stereo unspecified) | 0 | 0 | 0 | 0 | 11.2µM | 0
O=C(CSc1ccc(Cl)cc1)N1CCN(c2ncc(C(F)(F)F)cc2Cl)CC1 | 0 | 0 | 0 | 0 | 0 | 0
O=P(O)(O)OP(=O)(O)OP(=O)(O)O | - | 0 | - | - | - | -
Cc1cc(OC(C)C(=O)NC(Cc2c[nH]c3ccc(O)cc23)C(=O)O)c2c(C)c(C)c(=O)oc2c1 (stereo unspecified) | 0 | 0 | 11.2µM | 0 | 0 | 0

Screening results: PubChem, National Center for Advancing Translational Sciences (NCATS)
